Bioassay records (PubChem BioAssay)
Anesthetic bind – binds horse apoferritin like a general anesthetic; AID 485281; hit rate 0.074% among 350,000; apoferritin/1-aminoanthracene competitive binding, fluorescence; Potency, µM (series often up to 77.5 µM), for inactives: at the highest dose activity change, negative = displacement, most hits filed as inhibitors; further: potency means the concentration at half of the fitted maximal effect; on the % scale 0 is the no-effect control and ±100 the full control effect; nearly all actives have a fitted effect of over 20% in size
Target sequence (P02791 2-175 limits assumed): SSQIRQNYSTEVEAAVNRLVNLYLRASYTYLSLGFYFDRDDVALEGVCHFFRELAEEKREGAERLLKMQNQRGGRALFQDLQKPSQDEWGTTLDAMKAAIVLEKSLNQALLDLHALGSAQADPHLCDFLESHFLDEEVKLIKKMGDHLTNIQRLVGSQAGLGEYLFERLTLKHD
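Steps: apoferritin (10 uM) was premixed with half-saturated 1-AMA in PBS, compounds were pin-transferred, plates stood 10 min at room temperature, fluorescence was read at 380/535 nm, and curves were fitted with a Hill equation.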
ERG Ets-DNA blk – blocks human ERG Ets domain binding to DNA; fluorescence polarization, His-ERG Ets domain / labelled DNA; Potency, µM (highest dose often 76.9 µM), without a hit: at the top dose FP activity, negative = inhibition, usual class: inhibitors; hit rate 0.028% among 370,000; AID 624246; active means well fitted inhibition curve with a large enough effect in the polarisation, with a control signal flat; inconclusive means small, poorly fitted or top-dose-only effect, or effect the other way, or a change in a side signal; inactive means no such curve, though single readings can be large or run the other way; the % refers to the polarisation;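 further: polarization taken with two DNA probes labelled with fluorescein and Texas red; potency means the concentration at half of the fitted maximal effect; % of control where 0% means no effect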
Target sequence (P11308 whole entry, looked up, the tested form may be a part): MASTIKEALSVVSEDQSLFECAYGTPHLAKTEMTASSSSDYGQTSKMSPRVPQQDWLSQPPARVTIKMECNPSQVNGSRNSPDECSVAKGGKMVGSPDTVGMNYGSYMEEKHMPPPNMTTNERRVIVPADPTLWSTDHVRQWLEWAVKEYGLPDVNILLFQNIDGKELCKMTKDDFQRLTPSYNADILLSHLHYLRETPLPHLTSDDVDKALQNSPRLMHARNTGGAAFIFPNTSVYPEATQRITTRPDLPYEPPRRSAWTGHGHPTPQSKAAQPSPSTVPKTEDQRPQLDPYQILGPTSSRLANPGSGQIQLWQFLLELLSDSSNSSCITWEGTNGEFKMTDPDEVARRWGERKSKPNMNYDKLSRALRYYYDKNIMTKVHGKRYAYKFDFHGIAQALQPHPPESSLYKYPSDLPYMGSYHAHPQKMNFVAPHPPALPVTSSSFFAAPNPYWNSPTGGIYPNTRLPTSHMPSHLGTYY
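His-tagged ERG Ets domain (1 uM in the protein solution; 300mM KCl, 50mM Tris-HCl, 1mM EDTA, 1mM DTT, pH 7.5) received compound, then a probe mix of 5 nM fluorescein-DNA and 100nM Texas-615-DNA. Fluorescence polarization was read for both dyes.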
Mm-Cpn inhibitor – M. maripaludis TRiC chaperonin inhibition. hit rate 0.031% among 330,000. AID 504842. purified Mm-Cpn ATPase, ADP Transcreener TR-FRET. Potency, µM (top dose mostly 76.9 µM), for the others: at the top dose activity, negative = inhibition, most hits filed as inhibitors; further: potency means the concentration at half of the fitted maximal effect; on the % scale 0 is the no-effect control and ±100 the full control effect; nearly all actives have a fitted effect of over 80% in size
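Eu-cryptate anti-ADP/ADP-d2 competition gives a ratio inversely related to ADP. Enzyme at 25 nM was pre-exposed to compound for 10 min, then given 10 uM ATP for 30 min, 37°C throughout.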
CCT chaperon mod – cytosolic chaperonin activity modulation. hit rate 0.3% among 360,000. AID 651819. purified chaperonin ATPase assay, HTRF ADP detection, 30 min. activity change, % (concentration not given with the values), hits read low; in the data active means activity change below about -30%; further: on the % scale 0 is the no-effect control and ±100 the full control effect
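We incubate TRiC, 40 or 20 nM final, with library compounds at 76 uM and 10 uM ATP for 30 min at 37 °C. ADP formed is detected with Transcreener HTRF reagents after 30 min at room temperature.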
* marks the source's active call; other numbers are inactive results; ? = inconclusive; . = not tested or not shown. In the library only some 0.39% were active in any assay of this set; here they are far more common. Unless noted, the call rests on the fitted dose curve; in most records, active means well fitted curve in the direction sought with a large enough effect; inconclusive means small, poorly fitted or top-dose-only effect, or another doubt; inactive means no such curve, though single readings can be large; an effect the other way counts as inactive or inconclusive.

SMILES	Anesthetic bind	ERG Ets-DNA blk	Mm-Cpn inhibitor	CCT chaperon mod
O=c1[nH]c2ccccc2n1CCC1CCCCC1	28µM*	9%	0%	-2
CC(C)CC(=O)Nc1ccc2c(c1)oc1ccccc12	-20%	1%	1%	-40*
O=C1c2ccccc2-c2onc3ccc(N4CCCC4)c1c23	?	18µM*	-9%	-1
CCN1C(=O)N[C@@H](c2cccc(F)c2)C(C(=O)OC)=C1C	.	10%	.	-40*
CCCCCCCCCCCCCC/C(C(=O)O)=C(\C)C(=O)O	49%	.	.	.
O=C(CNC(=O)C12CC3CC(CC(C3)C1)C2)NCc1ccccc1	.	2%	-1%	1
Cc1cccc(C)c1NS(=O)(=O)c1c(C)[nH]c(=O)[nH]c1=O	-6%	3%	-1%	-37*
Cc1cccc(NC(=O)c2cccc(NC(=O)c3ccccc3)c2)n1	?	3%	2%	1
CC(C)C[C@H](NC(=O)[C@H](CC(C)C)NC(=O)[C@H](Cc1ccccc1)NC(=O)[C@@H](N)CO)C(=O)N[C@@H](CCCNC(=N)N)C(=O)N[C@@H](CC(N)=O)C(=O)N1CCC[C@H]1C(=O)N[C@@H](CC(N)=O)C(=O)N[C@@H](CC(=O)O)C(=O)N[C@@H](CCCCN)C(=O)N[C@@H](Cc1ccc(O)cc1)C(=O)N[C@@H](CCC(=O)O)C(=O)N1CCC[C@H]1C(=O)N[C@@H](Cc1ccccc1)C(=O)O	6%	.	.	.
CC(=O)NC1C(=O)N(CCN2CCOCC2)c2ccc(Cl)cc21 (configuration not stated)	15%	1%	-6%	-30*
CCCCOc1ccc(C2c3c(oc4ccccc4c3=O)C(=O)N2c2nc(C)c(C(=O)OCC)s2)cc1OC (configuration not stated)	-5%	9%	.	.
CCOC(=O)c1c(C)[nH]c(CCC(=O)Nc2cc(Cl)ccc2OC)c1C	-2%	-7%	.	.
Cc1csc(C(=O)O)c1NC(=O)c1c(Cl)cccc1Cl	-3%	-20%	0%	-87*
COc1cccc(O)c1O	-15%	.	.	.
Oc1ccc(-c2n[nH]c(C(F)(F)F)c2-c2ccccc2)c(O)c1	-11%	-6%	-2%	-5
CCN(CC)C(=O)c1[nH]cnc1C(=O)N[C@@H](CCCCNC(=O)OC(C)(C)C)C(=O)OC(C)(C)C	-9%	16%	.	-31*
COc1ccccc1OCC(=O)N/N=C1\CCCCc2ccccc21	-8%	9%	0%	-2
Cc1ccc(CN2CC(C(=O)Nc3ccc(C)c(S(=O)(=O)N4CCCCC4)c3)CC2=O)cc1 (configuration not stated)	.	14%	.	-41*
O=C(O)c1ccc(/C=C2/SC(=S)N(Cc3ccccc3)C2=O)cc1	-3%	27%	-1%	3
Cc1cc(C)cc(OCC(=O)OCC(=O)NCc2cccs2)c1	-2%	1%	-4%	-1
O=C(CSc1c2c(nc3ccccc13)CCC2)Nc1ccc(F)cc1	-15%	0%	.	.
COc1ccc(-n2nc3c(c2NC(=O)COc2ccccc2F)CS(=O)(=O)C3)cc1	-12%	0%	1%	-32*
CN(CC(=O)N(C)CC(=O)Nc1c(Cl)cccc1Cl)Cc1ccccc1F	.	2%	2%	-3
COc1ccc(NC(=O)CN2C(=O)CSc3ccc(S(=O)(=O)N4CCCC4)cc32)cc1OC	-20%	-3%	0%	-37*
COc1ccccc1N1CC(C(=O)OC(C)C(=O)N2CCCc3ccccc32)CC1=O (configuration not stated)	-17%	-1%	-3%	-60*
SMILES	Anesthetic bind	ERG Ets-DNA blk	Mm-Cpn inhibitor	CCT chaperon mod
Nc1ncc(O)c(N)n1	-4%	.	.	.
CC(=O)O[C@@H]1CC[C@@]2(C)[C@H](C1)[C@H](OC(C)=O)C[C@@H]1[C@@H]2C[C@H]2[C@@H]3CN4C[C@H](C)CC[C@H]4[C@H](C)[C@H]3CC[C@@]12O	-8%	.	.	.
Cc1ccc(C(=O)NNC(=O)c2cccc(S(=O)(=O)N3CCN(c4ccccc4)CC3)c2)cc1	-1%	-1%	-1%	-48*
O=S(=O)(Nc1ccc(Cl)nn1)c1ccccc1	-6%	-1%	0%	-1
Cc1cc(OC(C)C)c2c(-c3ccccc3)cc(=O)oc2c1	18µM*	12%	1%	-1
Cc1cccc(C2=NN(c3ccccc3)[C@@H](C(=O)N3CCOC3=O)[C@@H]2c2ccc(F)cc2)c1	291%	13%	32µM*	0
COc1ccc(-c2nnc3n2N=C(c2ccc(OC)c(OC)c2)CS3)c(OC)c1	-23%	.	.	.
Cc1ccc2c(c1)c(CC(NC(=O)c1ccccc1Oc1ccccc1)C(=O)O)cn2C(=O)OCc1ccccc1 (configuration not stated)	7%	.	.	.
CC(C)CCNC(=O)CCn1c(=O)c2cccn2c2cccnc21	-15%	-3%	.	.
C(=N\N1CCN(C2c3ccccc3-c3ccccc32)CC1)/c1ccccn1	-16%	-10%	2%	-3
CC1=C(C)/C(=N\OS(=O)(=O)c2ccccc2)C=CC1=O	28µM*	1%	0%	-1
CCN(CC)c1ccc2nc3c4ccccc4c(=O)cc-3oc2c1	1%	125%	-4%	-48*
Cc1nc2c(C(=O)NCCC3=CCCCC3)c[nH]n2c(=O)c1Cl	-14%	-5%	1%	-39*
O=C(O)CCCNc1cc(N2CCN(C(=O)c3ccco3)CC2)c2noc3c2c1C(=O)c1ccccc1-3	-6%	83%	35µM*	0
CCOC(=O)c1cc(OC(=O)c2ccccc2)n(-c2ccccc2)n1	-1%	-10%	-1%	-1
C=CCOC(=O)C1=C(C)OC(N)=C(C#N)C1c1ccc(OC)c(CSc2ccccn2)c1 (configuration not stated)	-15%	-3%	-1%	-85*
Cc1c(C(=O)Nc2nc3ccccc3[nH]2)oc2c(Cl)cccc12	-3%	-12%	0%	-30*
